# The list is not random: actives were taken first. Their share in the collection is about 17%.
# HepG2 tox = HepG2 cytotoxicity, counter-screen for TGF-b inhibitors; HepG2 CAGA-GFP viability, ATP luminescence, 18 h; Potency, µM (series often up to 46.1 µM), most hits filed as cytotoxic; 0.76% of 410,000 active
#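 HepG2 CAGA-GFP cells (1000/well, DMEM with 1% FBS) received compound, then TGF-beta at 500 pg/mL final, and were incubated 18 hours at 37 degrees C. Viability was read by CellTiter-Glo luminescence. Media-only wells were set as complete cell-killing and DMSO as no toxicity.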
# S2 tox = cell viability loss in ATXN counter-screen; S2 cells (HEK-293 line with an ATXN2-luciferase reporter) viability, CellTiter-Fluor protease fluorescence, 24 h; Potency, µM (series often up to 56.7 µM), most hits filed as cytotoxic; 0.49% of 400,000 active; AID 651635; note: nearly all actives have a fitted effect of over 40% in size
# TDP1 cell noCPT = qHTS for Inhibitors of human tyrosyl-DNA phosphodiesterase 1 (TDP1): qHTS in cells in absence of CPT; DT40 Tdp1-/- hTDP1 cells, no CPT, ATP luminescence, 48 h; Potency, µM (highest dose often 46.2 µM), most hits filed as inhibitors; 15% of 420,000 active; note: nearly all actives have a fitted effect of over 55% in size
#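 Seeded 400 DT40-hTDP1 cells/well (vehicle DMSO, no 20 nM CPT); pinned compounds; ≥48 hr at 37 °C; CellTiter-Glo luminescence as viability measure.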
# TDP1 cell CPT = DT40-hTDP1 cell growth loss with CPT. chicken DT40 Tdp1-/-;hTDP1 cells + 20 nM CPT, ATP luminescence, 48 h. Potency, µM (doses to about 46.2 µM), hits mostly inhibitors. 12% of 420,000 active. AID 686979; note: nearly all actives have a fitted effect of over 55% in size
#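 Chicken DT40 Tdp1-/- cells complemented with human TDP1, 400 cells/well, exposed to compounds plus 20 nM camptothecin for at least 48 h at 37 C; viability read as ATP content by CellTiter-Glo luminescence.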
# TGFb inhibitor = blocks TGF-b signaling; HepG2 CAGA-GFP TGF-b/SMAD3 reporter, GFP fluorescence, 18 h; TGF-beta stimulated, 500 pg/mL final; Potency, µM (doses to about 46.1 µM), most hits filed as inhibitors; 1.2% of 410,000 active; AID 588855; note: nearly all actives have a fitted effect of over 65% in size
#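 HEPG2 CAGA-GFP reporter cells (1000/well, DMEM with 1% FBS) received compounds, then recombinant TGF-beta at 500 pg/mL final for 18 hours at 37 degrees C. Per-cell GFP summed per well was normalised to unstimulated and stimulated DMSO controls before curve fitting.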
# ATXN2 expr inh = reduces ATXN2 reporter expression in HEK-293 cells | AID 1745845 | HEK-293 ATXN2-luciferase reporter, luminescence, 24 h | 0.72% of 360,000 active | Potency, µM (doses to about 57 µM), actives largely listed as inhibitors; note: nearly all actives have a fitted effect of over 55% in size
#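 qHTS (up to 57 uM final) was run with 24 h compound exposure of reporter cells at 37 °C. Each well was multiplexed: SteadyGlo luminescence measured ATXN2-luciferase expression after a fluorogenic Gly-Phe-AFC viability readout (25 uM final).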
# A number is an active result; i = inactive; ? = inconclusive; nt = no result shown; [ ] = dose if it differs, or a comment. Calls come from the whole dose curve; as a rule, active = well fitted curve in the direction sought with a large enough effect; inconclusive = small, poorly fitted or top-dose-only effect, or another doubt; inactive = no such curve, though single readings can be large; an effect the other way counts as inactive or inconclusive.
SMILES,HepG2 tox,S2 tox,TDP1 cell noCPT,TDP1 cell CPT,TGFb inhibitor,ATXN2 expr inh
COc1ccccc1CN(C)CC(=O)Nc1cccc2ccccc12,i,i,26µM,26µM,i,i
CCOc1ccc(CN(C)C(=O)CNC(=O)Cc2cccc3ccccc23)cc1,i,i,23µM,?,i,i
Cc1cc(Nc2cccc(C(F)(F)F)c2)nc2ccc(NC(=O)c3cccnc3)cc12,i,18µM,2.3µM,4.1µM,?,?
CC(C)(C)C(=O)Cn1ncc(Br)c(Br)c1=O,i,nt,1.8µM,4.6µM,?,?
O=C(NC1CCCCC1)c1cc2nc(-c3ccco3)cc(C(F)(F)F)n2n1,i,i,18.4µM,20.6µM,i,i
COc1ccc(OCC(=O)Nc2cccc3ncccc23)cc1,i,i,i,?,i,i
NC(=O)C1CC(=O)N(c2ccc(OCc3ccc(Cl)cc3Cl)cc2)C1 (stereo not given),i,?,i,i,i,nt
CCOc1ccc(NC(=O)CN2C(=O)C(c3ccccc3)=NC23CCC(C)CC3)cc1 (stereo not given),i,nt,16µM,16µM,?,nt
CCOC(=O)c1ccc(NC(=O)c2nn(C)c3c2COc2ccccc2-3)cc1,i,nt,i,?,i,nt
COc1ccccc1-c1cc2nc(C)c(CCC(=O)Nc3cc(C)ccc3C)c(C)n2n1,i,i,?,?,i,i
Cc1nn(Cc2c(Cl)cccc2Cl)c(C)c1NC(=O)c1cn(-c2ccccc2)nc1-c1ccccc1,i,13µM,4.6µM,6.5µM,i,13µM
CCOC(=O)N1CCC(NC(=O)c2cc(C(=O)Nc3ccc(S(=O)(=O)N4CCOCC4)cc3)ccc2CO)CC1,i,i,i,?,i,i
CCN(CC)CCCNC(=O)CNC(=S)N(CCCN1CCOCC1)Cc1cccs1,i,i,i,i,i,i
COc1cc(/C=C/c2ccccc2)cc(OC)c1,i,i,i,i,i,i
COC(=O)c1scc(-c2ccc(C)cc2)c1S(=O)(=O)N1CCN(c2ccc(C(C)=O)cc2)CC1,i,i,?,23.1µM,?,i
CC(CC(=O)Nc1ncc([N+](=O)[O-])s1)c1ccccc1 (stereo not given),i,?,?,?,i,i
CCc1cccc2c(C(=O)CN3C(=O)N(C)C4(CCCCC4)C3=O)c[nH]c12,i,i,8.2µM,3.26µM,?,i
Fc1ccc(Oc2nc(-c3ccccn3)nc3ccccc23)cc1,i,i,5.8µM,4.6µM,?,i
CC1CCc2nc3ccc(S(=O)(=O)N4CCC(C(=O)NC(C)c5ccccc5)CC4)cc3c(C(=O)O)c2C1 (stereo not given),i,i,i,i,i,i
COc1ccc(NC(=O)c2sc3nc(C)c(C(=O)Nc4ccc(C)cc4C)c(-c4ccc(Cl)cc4)c3c2N)cc1,i,i,i,i,i,i
CC(NC(=S)Nc1cccc(C(F)(F)F)c1)C(C)(C)C (stereo not given),i,?,16µM,?,?,i[11.3 µM]
Cc1ccc(-c2csc3ncnc(SCC(=O)c4ccc5c(c4)OCCO5)c23)cc1,i,i,?,?,i,i
Cc1ccc2cc(CN(C(=O)c3ccco3)c3ccccc3C)c(=O)[nH]c2c1,i,i,21µM,?,i,i
CC(=O)N1c2ccc(S(=O)(=O)NCCC(=O)Nc3cccc(Cl)c3)cc2CC1C (stereo not given),i,i,i,i,i,i
COc1ccc(C2Nc3ccccc3C(=O)N2c2ccc(Cl)cc2)cc1COc1ccc(NC(C)=O)cc1 (stereo not given),i,nt,14.1µM,?,i,nt
SMILES,HepG2 tox,S2 tox,TDP1 cell noCPT,TDP1 cell CPT,TGFb inhibitor,ATXN2 expr inh
Cc1ccc(NC(=O)Cn2c(O)c(N=NC(=O)c3cc4ccccc4cc3O)c3ccccc32)cc1,i,nt,7.3µM,7.3µM,i,?
COc1ccc(-c2cc([C@H]3[C@H]4C=CC[C@@H](C)[C@@H]4C(=O)N3Cc3ccccc3)ccc2F)cc1,i,i,14.6µM,13µM,i,i
CCCCN(C)C(=O)c1ccc2c(=O)n3nc(Nc4cc(C)ccc4C)sc3nc2c1,i,nt,11.6µM,13µM,?,nt
CCCSc1ccc([C@H]2N[C@@](CC(C)C)(C(=O)OC)[C@H]3C(=O)N(C)C(=O)[C@@H]23)cc1,i,i,?,?,i,i
O=C(Nc1cccnc1)C1CCN(S(=O)(=O)c2ccc(Cl)cc2)CC1,i,i,i,i,i,i
CC1=CC[C@@]2(CO)COC(c3ccccc3O)C1C2 (stereo not given in full),nt,nt,i[9.04 µM],i[9.04 µM],nt,nt
CC(=O)c1ccc(Cc2ccc(C(C)=O)cc2)cc1,i,i,?,i,i,i[11.3 µM]
Cc1ccc2ccccc2c1NC(=O)CNCc1ccccc1,i,i,?,i,i,nt
COc1ccccc1-c1cc(C(=O)N/N=C/c2ccc(C)o2)c2ccccc2n1,i,i,?,?,i,i
COc1ncc2nc(CCc3ccccc3)c(=O)n(CCC#N)c2n1,nt,nt,i,i,nt,nt
CCN(CC)S(=O)(=O)c1ccc(S(=O)(=O)Nc2c(C)nn(C)c2C)cc1,i,i,4.6µM,6.5µM,i,i
CCOc1ccc(CCNC(=O)COC(=O)c2sccc2C)cc1OCC,i,i,13µM,?,i,i
O=[N+]([O-])c1ccc(Nc2nccc(Cl)n2)cc1,i,i,i,i,i,i
COC(=O)[C@]12CCCCC=C1N(Cc1ccccc1)C(=O)[C@H](CC(=O)NCCc1ccccc1OC)C2,nt,?,?,?,nt,i
Cc1cc(C)n(-c2ccc(C(=O)Nc3cccc([N+](=O)[O-])c3)cc2)n1,i,i,?,i,i,i
COc1ccc(-c2csc(NC(=O)Cc3cc(OC)c(OC)c(OC)c3)n2)cc1OC,i,i,18µM,21µM,i,i
O=C(O)c1cc(N(Cc2ccccc2O)Cc2cc(O)ccc2O)ccc1O,nt,nt,20.6µM,?,nt,nt
CCOc1ccccc1NC(=O)COn1nnc2ccccc21,i,i,i,i,i,i
O=c1cc(-c2ccccc2)nc(Sc2ccc([N+](=O)[O-])cc2[N+](=O)[O-])[nH]1,i,i,?,?,?,i
Cn1c(=O)c2c(nc(NCCCO)n2CCc2ccccc2)n(C)c1=O,i,?,i,i,i,i
COc1cc(C(=O)NC2CCN(CC(=O)Nc3cccc(C)c3C)CC2)cc(OC)c1OC,i,i,?,18.4µM,i,i
